Pf growth 96h = Primary qHTS for delayed death inhibitors of the malarial parasite plastid, 96 hour incubation | Potency, µM (series often up to 28.7 µM), inactives show top-dose activity change, negative = inhibition, usual class: inhibitors | 320,000 compounds, 6.9% hits | P. falciparum luciferase reporter growth, 96 h; further: potency means the concentration at half of the fitted maximal effect; on the % scale 0 is the no-effect control and ±100 the full control effect
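P. falciparum expressing integrated firefly luciferase, in erythrocytes at 2% hematocrit, 0.05% parasitemia, incubated with compounds 96 h at 37 C, 5% CO2. Growth inhibition read as loss of luminescence; two-generation exposure targets delayed-death apicoplast inhibitors.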
LmPK inh = qHTS Assay for Inhibitors of Leishmania Mexicana Pyruvate Kinase (LmPK); 290,000 compounds, 0.37% hits; Q27686; AID 1721, 2009; Potency, µM (highest dose often 57.5 µM), without a hit: at the highest dose activity change, negative = inhibition, hits mostly inhibitors; purified LmPK, Kinase-Glo ATP luminescence, 1 h; further: potency means the concentration at half of the fitted maximal effect; on the % scale 0 is the no-effect control and ±100 the full control effect
Target sequence (Q27686 whole entry, looked up): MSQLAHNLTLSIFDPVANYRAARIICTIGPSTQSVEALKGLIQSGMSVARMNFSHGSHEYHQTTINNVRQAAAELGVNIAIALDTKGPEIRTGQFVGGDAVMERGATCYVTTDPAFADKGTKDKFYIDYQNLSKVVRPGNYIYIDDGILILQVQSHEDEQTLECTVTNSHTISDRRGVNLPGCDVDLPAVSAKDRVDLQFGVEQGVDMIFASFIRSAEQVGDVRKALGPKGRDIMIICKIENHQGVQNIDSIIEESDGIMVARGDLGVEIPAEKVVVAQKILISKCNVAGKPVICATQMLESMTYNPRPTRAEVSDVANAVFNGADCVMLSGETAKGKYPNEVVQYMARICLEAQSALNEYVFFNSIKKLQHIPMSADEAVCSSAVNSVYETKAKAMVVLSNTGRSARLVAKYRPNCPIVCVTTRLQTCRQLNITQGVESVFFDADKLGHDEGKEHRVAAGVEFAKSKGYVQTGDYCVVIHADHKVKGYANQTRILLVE
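In 50 mM imidazole pH 7.2 with 7 mM MgCl2, LmPK (0.1 nM) turned over PEP (0.5 mM) and ADP (0.1 mM) for 1 h at room temperature. Luciferase read-out of ATP.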
Shiga inhibitor = A qHTS for Small Molecule Inhibitors of Shiga Toxin. Vero cells, Shiga toxin protein synthesis inhibition reporter. inhibition, % at 38.7 µM. AID 2315, 2010. 290,000 compounds, 9.2% hits; in the data active means inhibition mostly above about 28%, no sharp cut-off; inactive means mostly below about 43%; further: 0% is about no effect
Cycloheximide cs = Cycloheximide Counterscreen for Small Molecule Inhibitors of Shiga Toxin; cell reporter, cycloheximide protein synthesis inhibition counterscreen; max response, %; 300,000 compounds, 12% hits; AID 2314, 2010; in the data active means max response mostly above about 13%, no sharp cut-off; inactive means mostly below about 14%; further: read at 38.3 µM for the half of the compounds with a filed dose; 0% is about no effect
Pf growth 48h = Primary qHTS for delayed death inhibitors of the malarial parasite plastid, 48 hour incubation; P. falciparum luciferase growth in erythrocytes, 48 h; Potency, µM (highest dose often 28.7 µM), for the others: at the highest dose activity change, negative = inhibition, hits mostly inhibitors; 310,000 compounds, 5.9% hits; further: potency means the concentration at half of the fitted maximal effect; on the % scale 0 is the no-effect control and ±100 the full control effect
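First compound was added to culture medium, then infected red cells at 0.1% parasitemia and 2% hematocrit (final). After incubation at 37 C under 5% CO2, luciferase detection reagent was dispensed and light output recorded.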
Starred values were filed as active, the others as inactive; u = inconclusive; x = not tested or not shown; [ ] = remark or other dose. Most compounds without a hit are left out; they make up all but 22% or so of the library. Unless noted, the call rests on the fitted dose curve; in most records, active means well fitted inhibition curve with a large enough effect; inconclusive means small, poorly fitted or top-dose-only effect, or another doubt; inactive means no such curve, though single readings can be large or run the other way.

SMILES	Pf growth 96h	LmPK inh	Shiga inhibitor	Cycloheximide cs	Pf growth 48h
CCC(CC)C(=O)N=C1SC2CS(=O)(=O)CC2N1CCc1ccc(OC)cc1 (centres undefined)	x	4%	-30	-2	u
COc1ccc(NC(=O)CN(C)S(=O)(=O)c2cnc[nH]2)cc1Cl	u	-5%	13	-6	31%
O=C(NNC(=O)C1CCCN(S(=O)(=O)c2cccc(F)c2)C1)C1CC1 (centres undefined)	u	-2%	-10	-2	5%
Cc1ccc(C(=O)N/N=C\c2ccc[nH]2)cn1	19%	3%	24	19*	x
O=C(Nc1ccc2c(c1)OCCO2)C1CCN(S(=O)(=O)Cc2ccccc2)CC1	75%	1%	16	20	u
Cc1ccc(S(=O)(=O)N2CCN(C(=O)Cn3nc(C)c([N+](=O)[O-])c3C)CC2)cc1	-18%	x	x	x	-10%
CCCc1cc(=O)[nH]c(Nc2ccc(N3CCCCC3)cc2)n1	x	12%	3	-3	12%
COc1ccccc1C(CC(=O)Nc1nccs1)c1ccco1 (centres undefined)	6.6µM*	4%	-3	1	2.9µM*
CC(C)C(NC(=O)C(c1ccccc1)c1ccccc1)c1nc2ccccc2[nH]1 (centres undefined)	x	0%	-6	-2	9.3µM*
CSCc1ccc(C(=O)NC(C)c2ccc(-n3ccnc3)cc2)cc1 (centres undefined)	u	-8%	16	18*	-5%
CC(/C=N/NC(=O)c1cc(-c2ccc(C)o2)[nH]n1)=C\c1ccccc1	-20%	3%	-6	-2	-7%
CCc1ccc(NC(=O)c2sccc2-n2cccc2)cc1	118%	3%	55	19*	u
CCOc1ccc(-c2nc(=S)[nH][nH]2)cc1	18%	-10%	29	41*	42%
Cc1cc(Cl)ccc1Oc1ncc(-c2ccc(Cl)cc2)cn1	35%	1%	-8	-3	7%
O=C(Nc1nc2nc(-c3ccccc3)cc(-c3ccccc3)n2n1)c1ccco1	x	-1%	-5	9	2.9µM*
CCCOC(=O)C1=C(C)NC2=C(C(=O)CCC2)C1c1cccs1 (centres undefined)	u	-1%	20	-2	-13%
O=C(Nc1ccccc1-c1nc2ccccc2s1)c1ccc(Br)o1	-21%	-1%	-5	2	x
Cc1ccc2c(CNCc3ccco3)cc(=O)oc2c1	62%	5%	55*	38*	70%
COc1ccc2[nH]cc(CCNC(=S)NCCc3ccccc3)c2c1	45%[5.75 µM]	2%	13	0	5%
CCCn1nnnc1NCc1ccc(C(C)C)cc1	-21%	-2%	14	-3	5%
Cn1c(=O)c2sccc2n(Cc2cccc(Br)c2)c1=O	u	-2%	-6	-2	31%
Cc1cc(OCC(O)CN2CCN(CCO)CC2)ccc1C(C)C (centres undefined)	9.3µM*	2%	-8	0	-9%
Cc1cccc(NC(=O)Cn2cnc(S(=O)(=O)N3CCCC3)c2)c1C	u	-8%	11	-4	19%
CC12CC(NC(=O)N1c1cccc(C(=O)N3CCN(c4ccccc4)CC3)c1)c1ccccc1O2 (centres undefined)	u	3%	-43	-2	8.3µM*
O=C(Nc1ccc(OC(F)F)cc1)c1cc(S(=O)(=O)N2CCCCC2)ccc1N1CCOCC1	4.7µM*	x	x	x	u
Cc1cc(C(=O)CSc2cccc[n+]2[O-])c(C)n1-c1ccccc1	-55%	-5%	85*	47*	359%
O=C(Cc1ccccc1)Nc1nc2ccccc2[nH]1	x	0%	79*	26*	58%
Cc1cccc(CS(=O)(=O)c2ncc(Cl)c(C(=O)Nc3c(C)cccc3C)n2)c1	37%	-8%	20	22*	-15%
O=C(NCC1CCCO1)Nc1cccc(Cl)c1 (centres undefined)	x	-5%	27*	17*	52%

Screens from PubChem BioAssay.
